Test results: PubChem BioAssay (NCATS)
Records with an inconclusive call do not appear. Where a call stands in place of a potency, no number is given. Calls of active or inactive are those of the source. Calls come from the whole dose curve; as a rule, active = well fitted inhibition curve with a large enough effect; inconclusive = small, poorly fitted or top-dose-only effect; inactive = flat fitted curve, though single readings scatter.

test system: Zika virus NS2B-NS3 protease; experiment: Primary screen GU AMC qHTS for Zika virus inhibitors (AID 1347154); details: Zika NS2B-NS3 unlinked protease, AMC fluorogenic substrate; series mostly up to 54.1 µM; note: nearly all actives have a fitted effect of over 70% in size
From the text: Avindra Nath, Ph.D., National Institute of Neurological Disorders and Stroke (NINDS), Bethesda, MD
Radhakrishnan Padmanabhan, Ph.D., Georgetown University (GU), Washington D.C.
Zika Virus causes congenital defects, including microcephaly and is associated with Guillain-Barre syndrome, eningoencephalitis and myelitis in infected adult. […] Using a target-based approach, we hope to establish a screening paradigm to uncover novel, cell-active NS2B-NS3 protease (Zika Virus) specific inhibitors from NCATS' collection of small molecules using qHTS.
Early Translation Branch (ETB)
National Center for Advancing Translational Sciences (NCATS), Rockville, MD
National Institute of Health (NIH), Bethesda, Maryland
Padmanabhan lab provided the NS2B hydrophilic domain and NS3 protease domain in a noncovalent complex used for the unlinked assay. Control compound aprotinin is obtained from Thermo Scientific (#78432; Waltham, Massachusetts). NS2B-NS3 AMC substrate (Bz-Nle-Lys-Arg-Arg-AMC; Nle-KRR-AMC) purchased from Bachem (#I-1995; Torrance, CA). Ac-VKTGKR-AMC purchased from Genscript or Bachem, Ac-FAAGKR-AMC purchased from Genscript, Ac-GLVKRR-AMC purchased from Genscript, Ac-LKKR-AMC purchased from Genscript.
GU AMC unlinked NS2B-NS3 protease qHTS protocol
Briefly, 3 microL of Zika virus unlinked NS2B-NS3 protease (25 nM for linked final concentration), in assay buffer (10 mM Tris-HCl pH 8.0 with 0.01% Tween 20) was dispensed into a 1,536-well solid-bottom black plate (Greiner Bio One, Monroe, NC). […] Plates were then read immediately on a ViewLux High-throughput CCD imager (PerkinElmer, Waltham, MA) equipped with standard UV fluorescence optics (340(30) nm excitation, 450(20) nm emission) then incubated (room temperature, protected from light) for 15 minutes (~20% conversion). The change in fluorescence intensity over the 15-minute reaction period was normalized against no-inhibitor and no-enzyme controls and the resulting percent inhibition data were fitted to a 4-parameter Hill equation. Aprotinin was used as the intraplate control.

Q: Which Potency does the source give for CCN(CCO)CCCC(C)Nc1ccnc2cc(Cl)ccc12 (stereo not given) here?
A: inactive

Q: Which Potency does the source give for COc1cc(C(C)=O)ccc1OCCCN1CCC(c2noc3cc(F)ccc23)CC1 here?
A: inactive

Q: Which Potency does the source give for Cc1ccc(NC(=O)c2ccc(CN3CCN(C)CC3)cc2)cc1Nc1nccc(-c2cccnc2)n1 here?
A: inactive

Q: Which Potency does the source give for C[C@@H](c1ncncc1F)[C@](O)(Cn1cncn1)c1ccc(F)cc1F here?
A: inactive

Q: With Nc1ccn([C@@H]2O[C@H](CO)[C@@H](O)C2O)c(=O)n1 (stereo not given in full) as the compound, how does the Potency read?
A: inactive

Q: How did the Potency turn out when COc1ccccc1N1CCN(CCN(C(=O)C2CCCCC2)c2ccccn2)CC1 was run?
A: inactive

Q: Which Potency does the source give for N=C(N)c1ccc2cc(OC(=O)c3ccc(N=C(N)N)cc3)ccc2c1 here?
A: inactive

Q: CN(C)[C@@H](CCOc1cccc2ccccc12)c1ccccc1 was tested. Which Potency did it give?
A: inactive

Q: How did the Potency turn out when C[C@]12CCC(=O)C=C1CC[C@@H]1[C@H]2[C@@H](O)C[C@@]2(C)[C@H]1CC[C@]2(O)C(=O)CO was run?
A: inactive

Q: Which Potency does the source give for Clc1ccc(C(Cn2ccnc2)OCc2ccc(Sc3ccccc3)cc2)c(Cl)c1 (stereo not given) here?
A: inactive

Q: Which Potency does the source give for Nc1nc(OCc2ccccc2)c2[nH]cnc2n1 here?
A: inactive

Q: How did the Potency turn out when O=C(O)CCNC(=O)c1ccc(N=Nc2ccc(O)c(C(=O)O)c2)cc1 was run?
A: inactive

Q: With CN(C)C(=O)COC(=O)Cc1ccc(OC(=O)c2ccc(N=C(N)N)cc2)cc1 as the compound, how does the Potency read?
A: inactive

Q: With CCOC(=O)c1c(C)n(C)c2ccc(O)cc12 as the compound, how does the Potency read?
A: inactive

Q: CC(C)[N+]1(C)[C@@H]2CC[C@H]1CC(OC(=O)C(CO)c1ccccc1)C2 (stereo not given in full) was tested. Which Potency did it give?
A: inactive

Q: With NNc1nncc2ccccc12 as the compound, how does the Potency read?
A: inactive

Q: For OC(CN1CCN(c2cccc(Cl)c2)CC1)C(c1ccccc1)c1ccccc1 (stereo not given), which Potency is on record?
A: inactive

Q: How did the Potency turn out when Cc1cccc(C)c1OCC(=O)N[C@@H](Cc1ccccc1)[C@@H](O)C[C@H](Cc1ccccc1)NC(=O)[C@H](C(C)C)N1CCCNC1=O was run?
A: inactive

Q: For CNC[C@@H](O)[C@@H](O)[C@H](O)[C@H](O)CO, which Potency is on record?
A: inactive

Q: How did the Potency turn out when N[C@@H](Cc1cc(I)c(Oc2cc(I)c(O)c(I)c2)c(I)c1)C(=O)O was run?
A: inactive

Q: For CC(=O)O[C@H]1C(=O)[C@@]2(C)C([C@H](OC(=O)c3ccccc3)[C@]3(O)C[C@H](OC(=O)[C@H](O)[C@@H](NC(=O)c4ccccc4)c4ccccc4)C(C)=C1C3(C)C)[C@]1(OC(C)=O)CO[C@@H]1C[C@@H]2O (stereo not given in full), which Potency is on record?
A: inactive

Q: For CCCCCCCCCCCCCCCCCCCCCCO, which Potency is on record?
A: inactive

Q: With O=c1oc2cc(O)ccc2s1 as the compound, how does the Potency read?
A: inactive

Q: Cc1c(OCC(F)(F)F)ccnc1CS(=O)c1nc2ccccc2[nH]1 (stereo not given) was tested. Which Potency did it give?
A: inactive

Q: Which Potency does the source give for Cc1ccc(C)c(OCCCC(C)(C)C(=O)O)c1 here?
A: inactive

Q: Which Potency does the source give for CCC1=C(C)CN(C(=O)NCCc2ccc(S(=O)(=O)NC(=O)NC3CCC(C)CC3)cc2)C1=O (stereo not given) here?
A: inactive

Q: Which Potency does the source give for Cc1c(C(=O)NN2CCCCC2)nn(-c2ccc(Cl)cc2Cl)c1-c1ccc(Cl)cc1 here?
A: inactive

Q: Which Potency does the source give for CN(C)c1ccc2nc3ccc(=[N+](C)C)cc-3sc2c1 here?
A: inactive

Q: With Cc1ccc(S(=O)(=O)NC(=O)NN2CC3CCCC3C2)cc1 (stereo not given) as the compound, how does the Potency read?
A: inactive

Q: For C[Se]CCC(N)C(=O)O (stereo not given), which Potency is on record?
A: inactive

Q: For C[C@@H](N)C1CCC(C(=O)Nc2ccncc2)CC1 (stereo not given in full), which Potency is on record?
A: inactive

Q: For CCc1nc(N)nc(N)c1-c1ccc(Cl)cc1, which Potency is on record?
A: inactive

Q: With COC1=C(OC)C(=O)C(CCCCCCCCCCO)=C(C)C1=O as the compound, how does the Potency read?
A: inactive

Q: With CCOC(=O)C(C)Oc1cccc2c(=O)n(CC(=O)Nc3ccc4c(c3)OCCO4)ccc12 (stereo not given) as the compound, how does the Potency read?
A: inactive

Q: For NCCCCNCCCN, which Potency is on record?
A: inactive

Q: Which Potency does the source give for CC(=O)N1CCN(c2ccc(OC[C@H]3CO[C@](Cn4ccnc4)(c4ccc(Cl)cc4Cl)O3)cc2)CC1 here?
A: inactive

Q: How did the Potency turn out when CC[C@]1(O)C[C@H]2CN(CCc3c([nH]c4ccccc34)[C@@](C(=O)OC)(c3cc4c(cc3OC)N(C=O)[C@H]3[C@@](O)(C(=O)OC)[C@H](OC(C)=O)[C@]5(CC)C=CCN6CC[C@]43[C@@H]65)C2)C1 was run?
A: inactive

Q: Which Potency does the source give for S=c1nc[nH]c2nc[nH]c12 here?
A: inactive

Q: How did the Potency turn out when CN1C(C(=O)Nc2ccccn2)=C(O)c2sccc2S1(=O)=O was run?
A: inactive

Q: CN(C)CCc1c[nH]c2ccc(Cn3cncn3)cc12 was tested. Which Potency did it give?
A: inactive
